{
  "source": "PubChem BioAssay",
  "key": {"[1]": {"test_system": "PRMT1 (protein arginine N-methyltransferase 1)", "assay": "PRMT1 binders on small-molecule microarrays, primary screen, biochemical, small-molecule microarray, 635 nm fluorescence (AID 1088);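 also: binding of Prmt1 protein to compounds spotted on small-molecule microarray slides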", "conditions": "small-molecule microarray binding, higher = more signal"}, "[2]": {"assay": "yeast growth modulation, basal conditions, primary screen, YJM789 clinical isolate, OD600, 24 h (AID 1089);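 also: growth of clinical yeast isolate S. cerevisiae YJM 789 seeded 1000 cells per well; test concentration not given here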", "conditions": "S. cerevisiae YJM789 growth, higher = more signal, called active from +8 up or from −8 down"}, "[3]": {"assay": "fission yeast growth modulation, primary screen, strain 972, OD600, 24 h, no modulator (AID 1090);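 also: basal condition with compound alone and no growth modifier present; test concentration not given here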", "conditions": "S. pombe 972 growth, higher = more signal, called active from +8 up or from −8 down"}, "[4]": {"assay": "S. cerevisiae growth modulation with rapamycin, primary screen, strain BY4716, OD600, 96 h (AID 1091); also: test concentration not given here", "conditions": "higher = more signal, called active from +8 up or from −8 down"}, "[5]": {"biological_target": "Torsin-1A-interacting protein 2 (Homo sapiens) (UniProt Q8NFQ8)", "sequence (Q8NFQ8 whole entry, looked up)": "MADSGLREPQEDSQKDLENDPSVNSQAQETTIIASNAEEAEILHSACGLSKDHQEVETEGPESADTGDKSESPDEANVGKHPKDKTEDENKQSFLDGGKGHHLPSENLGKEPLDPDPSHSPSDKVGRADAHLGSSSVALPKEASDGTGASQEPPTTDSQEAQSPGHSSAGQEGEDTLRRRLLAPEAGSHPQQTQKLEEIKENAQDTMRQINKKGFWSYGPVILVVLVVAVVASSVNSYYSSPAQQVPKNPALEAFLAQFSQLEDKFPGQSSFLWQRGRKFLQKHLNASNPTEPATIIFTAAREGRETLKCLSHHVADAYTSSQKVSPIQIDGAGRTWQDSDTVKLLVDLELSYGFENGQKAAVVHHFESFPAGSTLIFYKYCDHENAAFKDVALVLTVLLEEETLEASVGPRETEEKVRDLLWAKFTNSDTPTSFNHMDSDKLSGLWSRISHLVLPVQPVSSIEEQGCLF", "assay": "LULL1 binders on small-molecule microarray, primary screen, cell lysate, human LULL1 lysate, 635/667 nm fluorescence (AID 1092);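 also: probe is lysate of COS7 cells overexpressing human LULL1; score merges per-feature 667 nm fluorescence with signal-to-noise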", "conditions": "hLULL1 lysate binding, 635 nm fluorescence, higher = more signal"}, "[6]": {"assay": "E. coli growth modulation, two-sided OD650, primary screen, E. coli filamentation project, strain DRC41, 24 h (AID 1093);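 also: MC1000 strain lacking acrAB efflux and sulA so SOS filamentation is blocked; test concentration not given here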", "conditions": "OD650, 24 h, higher = more signal, called active from +8 up or from −8 down"}, "[7]": {"assay": "small-molecule microarray binders of probe aLefty2, primary screen, biochemical, biotinylated probe, 635/667 nm fluorescence (AID 1094);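 also: score merges spot fluorescence near 667 nm with spot signal-to-noise ratio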", "conditions": "higher = more signal"}, "[8]": {"test_system": "Noggin (protein binding on small-molecule microarray)", "assay": "Noggin binders on small-molecule microarray, primary screen, biochemical, 635/667 nm fluorescence (AID 1095);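 also: score merges 667 nm feature fluorescence with signal to noise over triplicate slides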", "conditions": "635 nm fluorescence, higher = more signal"}, "[9]": {"biological_target": "Neurogenic locus notch homolog protein 3 (Homo sapiens) (UniProt Q9UM47)", "sequence (Q9UM47 whole entry, looked up)": "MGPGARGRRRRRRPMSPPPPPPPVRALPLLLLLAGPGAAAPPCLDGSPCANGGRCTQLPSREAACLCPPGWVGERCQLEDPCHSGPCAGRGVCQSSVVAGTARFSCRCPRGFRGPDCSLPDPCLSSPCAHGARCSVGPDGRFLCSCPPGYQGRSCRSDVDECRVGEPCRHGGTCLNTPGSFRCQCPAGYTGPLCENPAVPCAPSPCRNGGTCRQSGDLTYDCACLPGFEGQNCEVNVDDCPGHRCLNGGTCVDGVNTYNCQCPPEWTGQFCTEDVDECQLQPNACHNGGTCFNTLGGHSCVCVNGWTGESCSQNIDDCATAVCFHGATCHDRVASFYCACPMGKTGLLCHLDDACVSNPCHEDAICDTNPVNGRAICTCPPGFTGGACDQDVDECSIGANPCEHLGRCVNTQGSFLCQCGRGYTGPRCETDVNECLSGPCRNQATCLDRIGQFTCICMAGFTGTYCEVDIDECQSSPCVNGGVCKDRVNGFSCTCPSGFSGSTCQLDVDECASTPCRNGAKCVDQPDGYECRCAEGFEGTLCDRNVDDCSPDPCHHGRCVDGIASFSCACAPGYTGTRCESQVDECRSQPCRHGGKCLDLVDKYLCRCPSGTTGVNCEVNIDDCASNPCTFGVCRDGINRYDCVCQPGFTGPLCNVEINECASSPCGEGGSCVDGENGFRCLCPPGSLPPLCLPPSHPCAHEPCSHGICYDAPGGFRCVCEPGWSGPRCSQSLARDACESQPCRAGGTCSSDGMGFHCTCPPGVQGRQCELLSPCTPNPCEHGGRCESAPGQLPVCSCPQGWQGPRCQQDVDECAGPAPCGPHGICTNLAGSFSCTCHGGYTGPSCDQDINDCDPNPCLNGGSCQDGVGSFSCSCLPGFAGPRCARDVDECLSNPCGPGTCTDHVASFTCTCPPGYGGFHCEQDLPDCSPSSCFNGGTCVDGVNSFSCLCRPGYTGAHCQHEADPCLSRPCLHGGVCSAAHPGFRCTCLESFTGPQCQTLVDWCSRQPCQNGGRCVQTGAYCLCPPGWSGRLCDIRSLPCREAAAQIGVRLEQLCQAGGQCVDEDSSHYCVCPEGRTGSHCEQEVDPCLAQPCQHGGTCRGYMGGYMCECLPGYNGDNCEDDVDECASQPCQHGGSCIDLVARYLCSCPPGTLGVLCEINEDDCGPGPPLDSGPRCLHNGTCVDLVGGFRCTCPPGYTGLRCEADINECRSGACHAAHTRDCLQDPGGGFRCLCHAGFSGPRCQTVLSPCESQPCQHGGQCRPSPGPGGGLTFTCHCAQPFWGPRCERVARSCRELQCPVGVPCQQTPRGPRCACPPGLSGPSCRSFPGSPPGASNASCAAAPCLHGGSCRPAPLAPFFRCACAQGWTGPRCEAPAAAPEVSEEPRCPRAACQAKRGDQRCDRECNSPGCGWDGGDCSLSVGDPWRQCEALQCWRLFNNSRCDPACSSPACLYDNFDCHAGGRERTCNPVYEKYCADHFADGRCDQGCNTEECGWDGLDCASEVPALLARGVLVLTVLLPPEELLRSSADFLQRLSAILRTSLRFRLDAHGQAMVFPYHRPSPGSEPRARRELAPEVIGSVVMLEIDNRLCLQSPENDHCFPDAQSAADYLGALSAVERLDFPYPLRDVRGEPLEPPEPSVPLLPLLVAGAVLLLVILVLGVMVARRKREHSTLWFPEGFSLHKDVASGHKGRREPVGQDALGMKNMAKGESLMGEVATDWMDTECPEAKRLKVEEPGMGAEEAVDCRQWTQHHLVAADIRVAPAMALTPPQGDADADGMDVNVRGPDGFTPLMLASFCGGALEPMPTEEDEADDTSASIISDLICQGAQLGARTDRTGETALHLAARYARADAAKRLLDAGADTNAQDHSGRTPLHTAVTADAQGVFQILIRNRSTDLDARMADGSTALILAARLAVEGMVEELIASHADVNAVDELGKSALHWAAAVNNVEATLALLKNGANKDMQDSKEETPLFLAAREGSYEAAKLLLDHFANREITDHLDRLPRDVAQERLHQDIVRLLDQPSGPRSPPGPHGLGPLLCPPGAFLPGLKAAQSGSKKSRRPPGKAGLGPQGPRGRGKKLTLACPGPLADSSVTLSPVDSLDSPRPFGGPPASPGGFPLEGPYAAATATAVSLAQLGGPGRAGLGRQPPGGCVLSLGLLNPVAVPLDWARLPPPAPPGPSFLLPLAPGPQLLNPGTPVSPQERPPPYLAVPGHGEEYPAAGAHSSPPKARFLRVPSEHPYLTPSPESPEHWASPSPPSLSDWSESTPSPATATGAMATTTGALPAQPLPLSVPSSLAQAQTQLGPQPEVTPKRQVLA", "assay": "NOTCH3 binders on small-molecule microarray, primary screen, biochemical, 635/667 nm fluorescence (AID 1096)", "conditions": "NOTCH3 binding, 635 nm fluorescence, higher = more signal"}, "[10]": {"assay": "small-molecule microarray binders of probe aEGFR, primary screen, biochemical, biotinylated probe, 635/667 nm fluorescence (AID 1097);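 also: probe is a biotinylated anti-EGFR antibody binding compounds printed on slides; score combines fluorescence near 667 nm and signal to noise of each spot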", "conditions": "higher = more signal"}},
  "note": "Calls of active or inactive are those of the source.",
  "data": [
    {"smiles": "COc1cc2c(cc1OC)CN(C(=O)[C@@H]1[C@H]3C(=O)O[C@H](c4ccccc4)[C@H](c4ccccc4)N3[C@H](c3ccc(O)cc3)[C@@]13C(=O)Nc1ccccc13)CC2", "values": [
      {"measurement": "composite z-score", "setting": "[1]", "value": 1.35},
      {"measurement": "z-score", "setting": "[2]", "value": "0.27 (inactive)"},
      {"measurement": "z-score", "setting": "[3]", "value": "-0.0755 (inactive)"},
      {"measurement": "z-score", "setting": "[4]", "value": "0.637 (inactive)"},
      {"measurement": "composite z-score", "setting": "[5]", "value": 3.04},
      {"measurement": "z-score", "setting": "[6]", "value": "3.03 (inactive)"},
      {"measurement": "composite z-score", "setting": "[7]", "value": -0.115},
      {"measurement": "composite z-score", "setting": "[8]", "value": 0.497},
      {"measurement": "composite z-score", "setting": "[9]", "value": 0.347},
      {"measurement": "composite z-score", "setting": "[10]", "value": -0.115}
    ]},
    {"smiles": "CC(=O)NCCCC[C@@H]1NC(=O)[C@@H]2C[C@H](C(=O)NCCCCCNC(=O)CS)[C@H](c3cccc(OCCO)c3)N2C1=O", "values": [
      {"measurement": "composite z-score", "setting": "[1]", "value": 1.18},
      {"measurement": "z-score", "setting": "[2]", "value": "-3.39 (inactive)"},
      {"measurement": "z-score", "setting": "[3]", "value": "-0.0277 (inactive)"},
      {"measurement": "z-score", "setting": "[4]", "value": "-2.5 (inactive)"},
      {"measurement": "composite z-score", "setting": "[5]", "value": -0.0484},
      {"measurement": "z-score", "setting": "[6]", "value": "1.16 (inactive)"},
      {"measurement": "composite z-score", "setting": "[7]", "value": -0.141},
      {"measurement": "composite z-score", "setting": "[8]", "value": 1.55},
      {"measurement": "composite z-score", "setting": "[9]", "value": 0.486},
      {"measurement": "composite z-score", "setting": "[10]", "value": -0.0808}
    ]},
    {"smiles": "CC(CO)N1C(=O)[C@@H]2C3C(=O)OCCC/C=C\\[C@H]3OC23C=CCN(C(C)(C)C)C(=O)[C@@H]13", "note": "(stereo not given in full)", "values": [
      {"measurement": "composite z-score", "setting": "[1]", "value": 0.0207},
      {"measurement": "z-score", "setting": "[2]", "value": "-0.226 (inactive)"},
      {"measurement": "z-score", "setting": "[3]", "value": "-0.911 (inactive)"},
      {"measurement": "z-score", "setting": "[4]", "value": "-0.706 (inactive)"},
      {"measurement": "composite z-score", "setting": "[5]", "value": 0.478},
      {"measurement": "z-score", "setting": "[6]", "value": "-0.0054 (inactive)"},
      {"measurement": "composite z-score", "setting": "[7]", "value": -0.216},
      {"measurement": "composite z-score", "setting": "[8]", "value": 0.0872},
      {"measurement": "composite z-score", "setting": "[9]", "value": 0.201},
      {"measurement": "composite z-score", "setting": "[10]", "value": -0.0905}
    ]},
    {"smiles": "C#C[C@H](O[Si](C#Cc1ccc(Oc2ccccc2)cc1)(C(C)C)C(C)C)c1ccccc1", "values": [
      {"measurement": "composite z-score", "setting": "[1]", "value": 1.23},
      {"measurement": "z-score", "setting": "[2]", "value": "-0.824 (inactive)"},
      {"measurement": "z-score", "setting": "[3]", "value": "-19.1 (active)"},
      {"measurement": "z-score", "setting": "[4]", "value": "-0.42 (inactive)"},
      {"measurement": "composite z-score", "setting": "[5]", "value": 1.02},
      {"measurement": "z-score", "setting": "[6]", "value": "-0.547 (inactive)"},
      {"measurement": "composite z-score", "setting": "[7]", "value": -0.0666},
      {"measurement": "composite z-score", "setting": "[8]", "value": 0.531},
      {"measurement": "composite z-score", "setting": "[9]", "value": 0.185},
      {"measurement": "composite z-score", "setting": "[10]", "value": -0.0286}
    ]},
    {"smiles": "CC(C)NC(=O)[C@@H]1c2ccccc2C(=O)N(C2Cc3ccccc3C2)[C@H]1c1ccc(CO)cc1", "values": [
      {"measurement": "composite z-score", "setting": "[1]", "value": 1.03},
      {"measurement": "z-score", "setting": "[2]", "value": "-0.14 (inactive)"},
      {"measurement": "z-score", "setting": "[3]", "value": "-0.0232 (inactive)"},
      {"measurement": "z-score", "setting": "[4]", "value": "-0.377 (inactive)"},
      {"measurement": "composite z-score", "setting": "[5]", "value": 2.33},
      {"measurement": "z-score", "setting": "[6]", "value": "1.28 (inactive)"},
      {"measurement": "composite z-score", "setting": "[7]", "value": -0.0491},
      {"measurement": "composite z-score", "setting": "[8]", "value": 0.0941},
      {"measurement": "composite z-score", "setting": "[9]", "value": 0.436},
      {"measurement": "composite z-score", "setting": "[10]", "value": -0.126}
    ]},
    {"smiles": "CCOC(=O)C[C@H]1[C@H](OC(=O)c2ccccc2-c2ccccc2)[C@@H](NC(=O)CC(C)C)c2cc(OCCCO)ccc2N1C(=O)Cc1ccc(OC)cc1", "values": [
      {"measurement": "composite z-score", "setting": "[1]", "value": 0.395},
      {"measurement": "z-score", "setting": "[2]", "value": "-0.454 (inactive)"},
      {"measurement": "z-score", "setting": "[3]", "value": "0.109 (inactive)"},
      {"measurement": "z-score", "setting": "[4]", "value": "0.146 (inactive)"},
      {"measurement": "composite z-score", "setting": "[5]", "value": 0.472},
      {"measurement": "z-score", "setting": "[6]", "value": "-0.853 (inactive)"},
      {"measurement": "composite z-score", "setting": "[7]", "value": -0.103},
      {"measurement": "composite z-score", "setting": "[8]", "value": 0.356},
      {"measurement": "composite z-score", "setting": "[9]", "value": -0.23},
      {"measurement": "composite z-score", "setting": "[10]", "value": -0.111}
    ]}
  ]
}
